Measured values taken from PubChem BioAssay.
The source made the active and inactive calls.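 The calls were made as follows, unless noted: active = hit in primary screen, with calcium signal over 5 SD above buffer well mean in both duplicates; inactive = the rest.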

Tested on: TRPC4 (mouse), co-expressed with 5HT1a in HEK293
Experiment: enhancement of serotonin-evoked TRPC4 response – cell-based, second counter screen, HEK293 TRPC4/5HT1a, Fluo-4, counter-screen for TRPC4 potentiator project, confirmation (AID 434979;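 active = signal rise over 3 SD above mean of control wells given weak agonist, in both repeats and first screen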)
Conditions: Fluo-4 calcium flux, at 10 µM, serotonin added at its EC20 dose; stronger effect = higher value
With CCOC(=O)c1c(N)sc(C(O)(C(F)(F)F)C(F)(F)F)c1-c1ccccc1 the outcome was “inactive”.
With CC1CCCN(CCCN2C(=O)C3C(C(=O)Nc4ccc(Cl)cc4)C4C=CC3(O4)C2C(=O)NC2CCCCC2)C1 (stereo unspecified) the outcome was “inactive”.
In the case of O=C(C[n+]1cccc(CNC(=O)c2ccc(OC(F)F)cc2)c1)Nc1ccc(SC(F)F)cc1, the outcome is reported as “inactive”.
For Cc1ncsc1CCOC(=O)c1cccc([N+](=O)[O-])c1, the outcome was “inactive”.
In the case of CC#CC[N+](C)(C)CCCCCCCCCCCC, the outcome is reported as “inactive”.
With Cc1cc(OCc2cc(C(=O)NCCN3CCCCC3CO)no2)cc(C)c1Cl (stereo unspecified) the outcome was “inactive”.
With Cc1cc(N2CCC(C)CC2)nc2cccc(O)c12 the outcome was “inactive”.
In the case of Fc1ccccc1COc1ccc(Br)cc1CNCC1CCCO1 (stereo unspecified), the outcome is reported as “inactive”.
For Cn1cc(CNCC2CCCO2)c(-c2ccc(Oc3ccccc3)cc2)n1 (stereo unspecified), the outcome was “inactive”.
With COc1cccc(C2=NN(C(=O)c3ccco3)C(c3ccco3)C2)c1 (stereo unspecified) the outcome was “inactive”.
With O=C(COC(=O)Cn1cnc2ccccc2c1=O)Nc1ccccc1Sc1ccc(Cl)cc1 the outcome was “inactive”.
In the case of NC(=O)c1nsc(C(=O)N(Cc2ccccc2Cl)C(C(=O)NCC2CCCO2)c2ccc(O)cc2)c1N (stereo unspecified), the outcome is reported as “inactive”.
With O=C(NC1CCCCC1)N1CCN(C(c2ccccc2)c2ccccc2)CC1 the outcome was “inactive”.
For Cc1ccc(NC(=S)N(CCCN(C)C)Cc2cc3cc4c(cc3[nH]c2=O)OCO4)c(C)c1, the outcome was “inactive”.
For CCCC[n+]1c2ccccc2cc2ccccc21, the outcome was “inactive”.
In the case of CC(C)(C)CC(C)(C)NCC(O)COc1ccc2c(c1)CCC2 (stereo unspecified), the outcome is reported as “inactive”.
In the case of CCOc1ccc(Cl)cc1/C=N/O, the outcome is reported as “inactive”.
In the case of O=C(C[n+]1cc(-c2ccc(Cl)c(Cl)c2)n2c1CCC2)N1c2ccccc2Sc2ccccc21, the outcome is reported as “inactive”.
In the case of CC1CCc2c(sc3ncnc(SCC(=O)Nc4ccc(C(=O)O)cc4)c23)C1 (stereo unspecified), the outcome is reported as “inactive”.
In the case of NS(=O)(=O)c1ccc(Nc2nc(-c3ccc(O)cc3O)cs2)cc1, the outcome is reported as “inactive”.
For CCCn1c(NC(=O)c2ccc(Cl)c(S(=O)(=O)N3CCCC3)c2)nc2ccccc21, the potentiation was 6.75% (active).

Tested on: not listed separately
Experiment: nonspecific calcium rise without TRPC4 – cell-based, HEK293 mu-opioid receptor line, counter-screen for TRPC4 activator project, confirmation (AID 449723);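 also: counter screen cells carry the mu-opioid receptor alone and lack TRPC4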
Conditions: HEK293 mu-opioid cells, Fluo-4 calcium fluorescence, at 10 µM; stronger effect = higher value
In the case of COc1ccc(CN2CCN(Cc3ccccc3F)CC2)c(OC)c1, the outcome is reported as “inactive”.
For C/C(N)=C(/C#N)C(=O)COC(=O)CC12CC3CC(CC(C3)C1)C2, the outcome was “inactive”.
For CCCCC[n+]1cccc2c3ccccc3ccc21, the outcome was “inactive”.
With COc1ccc(OC)c(Nc2cc(-c3ccccc3)nc(N)n2)c1 the outcome was “inactive”.
In the case of CCC1CCCCN1Cc1nc2c(c(=O)n(C)c(=O)n2C)n1Cc1ccccc1 (stereo unspecified), the outcome is reported as “inactive”.
For CCOC(=O)C1CCN(C2CCN(C(=O)c3oc4c(C)c(C)ccc4c3C)CC2)CC1, the outcome was “inactive”.
In the case of O=[N+]([O-])c1cccc(-c2nnc(C3CC3)o2)c1, the outcome is reported as “inactive”.
With CCOc1c(Cl)cc(CNCC(O)c2ccccc2)cc1OC (stereo unspecified) the outcome was “inactive”.
In the case of O=C(c1cccc(C(=O)N2CCN(c3ccccc3)CC2)c1)N1CCN(c2ccccc2)CC1, the outcome is reported as “inactive”.
For Cc1ccn2c(-c3csc(NCc4ccco4)n3)c(C)nc2c1, the outcome was “inactive”.
For COc1ccc(Nc2nc(N)c3ccccc3n2)c(OC)c1, the outcome was “inactive”.
In the case of CCc1c(C(=O)N2CCCN(C)CC2)csc1C, the outcome is reported as “inactive”.
In the case of COc1ccc(C)cc1N(C(=O)c1snc(C(N)=O)c1N)C(C(=O)NC1CCCC1)c1ccc(F)cc1 (stereo unspecified), the outcome is reported as “inactive”.
With CC(C)(c1ccccc1)c1ccc(OCCCNCCO)cc1 the outcome was “inactive”.
With Cc1ccc(-n2nc(-c3cccs3)cc2C(=O)NCC2CCCO2)c(C)c1 (stereo unspecified) the outcome was “inactive”.
For CC(C)CCN1CCN(Cc2ccsc2)CC1CCO (stereo unspecified), the outcome was “inactive”.
In the case of CN(CC1CCCN(CCc2cccc(C(F)(F)F)c2)C1)C(=O)c1cc2ccccc2o1 (stereo unspecified), the outcome is reported as “inactive”.
In the case of Oc1ccc(CN2CCc3ccccc3C2)c2cccnc12, the outcome is reported as “inactive”.
With COc1ccc(C2C(C(C)=O)=C(O)C(=O)N2c2ccc(Br)cc2)cc1 (stereo unspecified) the outcome was “inactive”.
In the case of CCOC(=O)c1c(N)sc(C(O)(C(F)(F)F)C(F)(F)F)c1-c1ccccc1, the outcome is reported as “inactive”.
In the case of CC1CCCN(CCCN2C(=O)C3C(C(=O)Nc4ccc(Cl)cc4)C4C=CC3(O4)C2C(=O)NC2CCCCC2)C1 (stereo unspecified), the outcome is reported as “inactive”.
With O=C(C[n+]1cccc(CNC(=O)c2ccc(OC(F)F)cc2)c1)Nc1ccc(SC(F)F)cc1 the outcome was “inactive”.
For Cc1ncsc1CCOC(=O)c1cccc([N+](=O)[O-])c1, the outcome was “inactive”.
With CC#CC[N+](C)(C)CCCCCCCCCCCC the outcome was “inactive”.
With Cc1cc(OCc2cc(C(=O)NCCN3CCCCC3CO)no2)cc(C)c1Cl (stereo unspecified) the outcome was “inactive”.
For Cc1cc(N2CCC(C)CC2)nc2cccc(O)c12, the outcome was “inactive”.
With Fc1ccccc1COc1ccc(Br)cc1CNCC1CCCO1 (stereo unspecified) the outcome was “inactive”.
With Cn1cc(CNCC2CCCO2)c(-c2ccc(Oc3ccccc3)cc2)n1 (stereo unspecified) the outcome was “inactive”.
With COc1cccc(C2=NN(C(=O)c3ccco3)C(c3ccco3)C2)c1 (stereo unspecified) the outcome was “inactive”.
For O=C(COC(=O)Cn1cnc2ccccc2c1=O)Nc1ccccc1Sc1ccc(Cl)cc1, the outcome was “inactive”.
In the case of NC(=O)c1nsc(C(=O)N(Cc2ccccc2Cl)C(C(=O)NCC2CCCO2)c2ccc(O)cc2)c1N (stereo unspecified), the outcome is reported as “inactive”.
With O=C(NC1CCCCC1)N1CCN(C(c2ccccc2)c2ccccc2)CC1 the outcome was “inactive”.
For Cc1ccc(NC(=S)N(CCCN(C)C)Cc2cc3cc4c(cc3[nH]c2=O)OCO4)c(C)c1, the outcome was “inactive”.
In the case of CCCC[n+]1c2ccccc2cc2ccccc21, the outcome is reported as “inactive”.
With CC(C)(C)CC(C)(C)NCC(O)COc1ccc2c(c1)CCC2 (stereo unspecified) the outcome was “inactive”.
For CCOc1ccc(Cl)cc1/C=N/O, the outcome was “inactive”.
With O=C(C[n+]1cc(-c2ccc(Cl)c(Cl)c2)n2c1CCC2)N1c2ccccc2Sc2ccccc21 the outcome was “inactive”.
For CC1CCc2c(sc3ncnc(SCC(=O)Nc4ccc(C(=O)O)cc4)c23)C1 (stereo unspecified), the outcome was “inactive”.
In the case of NS(=O)(=O)c1ccc(Nc2nc(-c3ccc(O)cc3O)cs2)cc1, the outcome is reported as “inactive”.
In the case of CCCn1c(NC(=O)c2ccc(Cl)c(S(=O)(=O)N3CCCC3)c2)nc2ccccc21, the outcome is reported as “inactive”.
